Assay outcomes deposited in PubChem by National Center for Advancing Translational Sciences (NCATS).
This excerpt belongs to a sample that is enriched for hits.
12-LOX inh = inhibitors of human 12S-lipoxygenase ALOX12. purified 12hLO, xylenol orange hydroperoxide absorbance. P18054. 1.1% of 580,000 active. Potency, µM (top dose mostly 108 µM), without a hit: top-dose activity change, negative = inhibition, hits mostly inhibitors. AID 1671190; note: potency is the fitted concentration of half-maximal effect
Target sequence (P18054 whole entry, looked up): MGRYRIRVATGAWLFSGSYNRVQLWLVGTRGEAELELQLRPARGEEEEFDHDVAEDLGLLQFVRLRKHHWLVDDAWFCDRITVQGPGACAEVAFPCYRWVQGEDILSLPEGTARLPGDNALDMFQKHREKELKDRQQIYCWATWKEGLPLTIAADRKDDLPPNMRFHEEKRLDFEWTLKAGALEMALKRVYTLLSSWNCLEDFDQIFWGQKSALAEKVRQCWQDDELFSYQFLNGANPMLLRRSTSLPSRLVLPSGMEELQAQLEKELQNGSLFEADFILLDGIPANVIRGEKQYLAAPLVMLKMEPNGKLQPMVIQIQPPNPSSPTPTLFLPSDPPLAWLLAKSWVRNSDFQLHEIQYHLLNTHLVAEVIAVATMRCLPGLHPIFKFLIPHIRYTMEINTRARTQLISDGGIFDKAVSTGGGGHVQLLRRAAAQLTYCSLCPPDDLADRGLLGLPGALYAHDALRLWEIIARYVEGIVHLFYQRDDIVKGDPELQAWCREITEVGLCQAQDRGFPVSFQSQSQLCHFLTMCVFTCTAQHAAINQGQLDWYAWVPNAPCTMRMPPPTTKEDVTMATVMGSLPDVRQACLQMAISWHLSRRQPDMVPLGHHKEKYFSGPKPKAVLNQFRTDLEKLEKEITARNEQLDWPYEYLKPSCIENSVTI
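Purified human 12hLO (150 nM final) in 25 mM Hepes, 0.01% Triton X-100, pH 7.0 was preincubated 15 min at room temperature with compound. Then 40 uM arachidonic acid was added, 30 min. Hydroperoxide was read by Fe-XO absorbance ratio 573/405 nm.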
HT1080 IDH1KD tx = toxicity to HT-1080 IDH1 knockdown cells (counter line) | HT-1080 IDH1 knockdown viability, ATP luminescence, 48 h | AID 686971 | 2% of 360,000 active | Potency, µM (series often up to 46.1 µM), without a hit: at the highest dose activity, negative = toxicity, usual class: cytotoxic;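 note: potency is the fitted concentration of half-maximal effect; 0% = DMSO wells and -100% = cell-free medium wells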
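Cytotoxicity counter-line: IDH1KD HT-1080, 48 h, CellTiter-Glo. Curves classed by r2, magnitude and activity.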
HT1080-NT tox = kills 2HG-producing HT-1080-NT fibrosarcoma cells | HT-1080-NT fibrosarcoma viability, CellTiter-Glo ATP luminescence, 48 h | 1.6% of 360,000 active | Potency, µM (series often up to 46.1 µM), inactives show top-dose activity, negative = less viability, hits mostly cytotoxic | AID 686970;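 note: NT is the 2HG producing partner of a matched IDH1 knockdown line; potency is the fitted concentration of half-maximal effect; 0% = DMSO-treated cells and -100% = media-only wells without cells; nearly all actives have a fitted effect of over 55% in size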
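A 48-hour cytotoxicity screen used HT-1080-NT cells plated 2 hours before compound delivery. ATP-based CellTiter-Glo luminescence measured viability, normalized to DMSO and no-cell controls.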
DT40 TDP1 no CPT = qHTS for Inhibitors of human tyrosyl-DNA phosphodiesterase 1 (TDP1): qHTS in cells in absence of CPT; DT40 Tdp1-/- hTDP1 cells, no CPT, ATP luminescence, 48 h; Potency, µM (top dose mostly 46.2 µM), inactives show top-dose activity change, negative = growth inhibition, actives largely listed as inhibitors; 15% of 420,000 active; note: potency is the fitted concentration of half-maximal effect; nearly all actives have a fitted effect of over 55% in size
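Seeded 400 DT40-hTDP1 cells/well (vehicle DMSO, no 20 nM CPT); pinned compounds; ≥48 hr at 37 °C; CellTiter-Glo luminescence as viability measure.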
IL1B secr inh = blocks inflammasome-driven IL-1 beta release; 4.7% of 360,000 active; activity change, % at 57.5 µM; THP-1 LPS/ATP IL-1B secretion, AlphaLISA, 16 h; hits give low values; in the data active = activity change below about -50%; inconclusive = mostly about -30% to -49%
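Secreted IL-1B measured by AlphaLISA bead assay after 16 h compound exposure of THP-1 cells; compounds (final up to 57.5 uM) added 1 h before LPS (250 ng/mL) and ATP (1.25 mM) stimulation; lower signal means less secretion.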
TDP1 cell CPT = growth inhibition of DT40 Tdp1-/-;hTDP1 cells with camptothecin (screen for TDP1 inhibitors). Potency, µM (highest dose often 46.2 µM), without a hit: at the top dose activity change, negative = growth inhibition, hits mostly inhibitors. 12% of 420,000 active. chicken DT40 Tdp1-/-;hTDP1 cells + 20 nM CPT, ATP luminescence, 48 h; note: potency is the fitted concentration of half-maximal effect; nearly all actives have a fitted effect of over 55% in size
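Chicken DT40 Tdp1-/- cells stably complemented with human TDP1 were seeded at 400 cells/well in medium containing 20 nM camptothecin, exposed to pin-transferred compounds, and grown at 37 °C for at least 48 hr. Viability was read as ATP luminescence.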
* = called active by the depositor; ? = inconclusive; · = no result shown; ! = not confirmed by another sample; [ ] = another dose, or the depositor's remark. Unless noted, calls come from the whole dose curve; as a rule, active = well fitted curve in the direction sought with a large enough effect; inconclusive = small, poorly fitted or top-dose-only effect, or another doubt; inactive = no such curve, though single readings can be large; an effect the other way counts as inactive or inconclusive. Unless noted, % is set by controls: 0 for no effect and ±100 for the full control effect.

SMILES | 12-LOX inh | HT1080 IDH1KD tx | HT1080-NT tox | DT40 TDP1 no CPT | IL1B secr inh | TDP1 cell CPT
CCOC(=O)c1c(CC(C)C)csc1NC(=O)CCl | ? | -9% | -9% | 10µM* | -24 | 13µM*
N=c1c2c(ncn1CCCO)Oc1c(ccc3ccccc13)C2c1ccccc1 (stereo unspecified) | ? | -30% | ? | ? | -28 | ?
O=C(O)CC(CCc1ccccc1)OC1OC(CO)C(O)C(O)C1O (stereo unspecified) | 45µM* | -4% | -3% | 9% | -13 | 0%
O=C(Nc1ccc2nc(SCC(=O)N3CCCc4ccccc43)sc2c1)c1cccc(Cl)c1 | -5% | · | · | 6.5µM* | · | 13µM*
Cc1c(-c2ccc(F)cc2)nc(N)c(C#N)c1-c1ccco1 | -44% | 13µM* | ? | 4% | 3 | -9%
COCCCNC(=O)CS(=O)Cc1nc(-c2ccc(OC)cc2)oc1C (stereo unspecified) | 5% | · | · | · | · | ·
NC(=O)[C@@H]1C[C@H](Oc2cccnc2)CN1C(=O)CN1CCCCCC1 | 66% | · | · | · | · | ·
CCOC(=O)c1c(C)oc2ncnc(Nc3ccc(CC)cc3)c12 | -19% | · | · | ? | · | 9%
Cn1c2c(c(=O)n(C)c1=O)C(NC(=O)c1cccs1)(C(F)(F)F)C(=O)N2 (stereo unspecified) | 0% | 15% | 9% | -6% | 21 | 3%
CSCC(=O)N1CCC2(CCN(Cc3nccnc3C)CC2)C(CO)C1 (stereo unspecified) | 20% | · | · | · | · | ·
COc1ccc(Nc2cc(C)nc3ccc(OC)cc23)cc1 | 0% | ? | ? | ? | -101* | -4%
Cc1cc(C(=O)Nc2cnn(Cc3ccc(Cl)cc3Cl)c2)no1 | -6% | -29% | -13% | -24% | 1 | -21%
COC(=O)c1cccc(C(=O)NCC(F)(F)F)c1 | 19% | · | · | · | · | ·
CC(=O)c1cccc(NC(=O)C2(c3ccc(Br)cc3)CCCC2)c1 | -25% | · | · | · | · | ·
Cc1ccc2nc(-c3cccc(S(=O)(=O)N4CC(C)OC(C)C4)c3)cn2c1 (stereo unspecified) | 4% | -12% | -1% | 15µM* | -25 | ?
Cn1c2ccccc2c(=O)c2cc(NCCCN3CCOCC3)ccc21 | 1% | -3% | -2% | ? | ? | ?
Cc1cc2c(cc1C)CSC(c1ccc3ccccc3c1O)SC2 | 0% | ? | ? | ? | 19 | -17%
Cn1cc(C(=O)N2CCN(C(=O)C3CCCCC3)CC2)c2ccccc21 | -19% | · | · | · | · | ·
O=C(COC(=O)/C=C/c1ccccc1[N+](=O)[O-])NC1CC1 | 40% | 1% | 5% | 21µM* | 11 | ?
NC(=O)c1ccsc1NC(=O)COC(=O)/C=C/c1ccccc1 | 5% | 1% | 0% | 18µM* | 15 | ?
CCOc1ccc(C2SCC(=O)N2c2c(C)n(C)n(-c3ccccc3)c2=O)cc1 (stereo unspecified) | 0% | 6% | 5% | -2% | -2 | 7%
CCOC(=O)C1(CCOc2ccccc2)CCN(Cc2ccc(OC)cc2)CC1 | 2% | ? | ? | 21µM* | ? | 15µM*
Cc1cccc(N=Nc2c(N)n[nH]c2-c2ccc(Cl)cc2)c1 | -1% | ? | ? | ? | -54* | ?
CCCNC(=O)CCn1c(=S)oc2ccccc21 | -2% | 13% | 4% | ? | -12 | 9.2µM*
COc1ccc(N2C(=O)C3(CCCCC3)C2C(=O)N2CCN(C(C)C)CC2)cc1 (stereo unspecified) | 26% | · | · | · | · | ·
SMILES | 12-LOX inh | HT1080 IDH1KD tx | HT1080-NT tox | DT40 TDP1 no CPT | IL1B secr inh | TDP1 cell CPT
Cc1ccc(C(c2nnnn2CC2CCCO2)N2CCN(c3cccc(C)c3C)CC2)cc1 (stereo unspecified) | 15% | -18% | -15% | 23µM* | -26 | ?
Cc1cccc(OCCC(=O)Nc2ccc(F)c(Cl)c2)c1 | 1% | 0% | -3% | -7% | -84* | 0%
Cc1cc(CNC(=O)c2ccc3c(c2)OCO3)c2ccccc2n1 | ? | ? | ? | 4.6µM* | 104 | 7.3µM*
COc1ccc(C(C)(C)C)cc1NC(=O)c1cc(S(=O)(=O)N(C)C)ccc1N1CCCC1 | -8% | -16% | -11% | ? | -1 | 21µM*
CCn1nc(NC(=O)c2ccncc2)c2cc3cc(C)ccc3nc21 | 0% | 0% | -7% | 23µM* | ? | ?
CC(C)c1ccc(S(=O)(=O)c2nnn3c2nc(NC2CCCC2)c2ccccc23)cc1 | 9%[6.33 µM] | · | · | · | · | ·
Cc1nc(N2CCC(C(=O)Nc3ccc(Br)cc3F)CC2)c2c(C)c(C)oc2n1 | 2% | · | · | · | · | ·
CN1C[C@@H](NS(=O)(=O)c2ccccc2)C[C@H]1c1nc(Cc2ccccc2)no1 | 37%[176 µM] | · | · | · | · | ·
COc1cc(Cl)c(C)cc1NC(=O)CSc1ccccc1 | 1% | -3% | -4% | 0% | -2 | -2%
CN(C)C(=O)c1cccc(C(F)(F)F)c1 | 3% | · | · | · | · | ·
O=C(Cc1ccc(Br)cc1)Nc1cccc(S(=O)(=O)N2CCCCC2)c1 | 5% | ? | -29% | 15µM* | -6 | ?
COc1ccc(Nc2cc(C)nc(N3CCN(C(=O)c4ccc5c(c4)OCO5)CC3)n2)cc1 | -15% | -14% | 0% | ? | -12 | -27%
COc1ccc(-c2cccc(C3CC=CC4C3C(=O)N(Cc3ccccc3)C4c3ccc(C(F)(F)F)cc3)c2)cc1 (stereo unspecified) | 0% | -15% | -3% | 15µM* | 48 | ?
Cc1cccc(C)c1Cn1c(C)c(C(=O)NCc2ccc([N+](=O)[O-])cc2)sc1=O | 11% | ? | ? | 23µM* | 0 | ?
